PubChem BioAssay (Tox21)
Values joined by “and” are separate entries in the source; they are usually repeats but may differ in a detail not shown here. Equal values may be shown once. Results filed as inconclusive are left out. Some compounds were tested as several samples or in several runs, with calls that do not always agree. Active and inactive are the calls of the source. Unless noted, calls come from the whole dose curve; as a rule, active = well fitted curve in the direction sought with a large enough effect in the repeat runs; inconclusive = weak or mixed curves; inactive = no such curve, though single readings can be large; an effect the other way counts as inactive or inconclusive.

Experiments:
[1] = qHTS assay to identify small molecule agonists of the hypoxia (HIF-1) signaling pathway - cell viability counter screen (AID 1224844; calls by dose curve; note: nearly all actives have a fitted effect of over 50% in size; note: potency is the fitted concentration of half-maximal effect)
Outline: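 HRE-bla ME-180; 0.5% dFBS; cpd 17 h, 37C, 5% CO2; CellTiter-Glo lum., 30 min RT, post-FRET read, same wells.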

[2] = qHTS assay to identify small molecule agonists of H2AX (AID 1224845; active = well fitted activation curve with a large enough effect in the signal ratio in the repeat runs, not every such curve was filed as active; the % refers to the signal ratio)
Outline: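 Phospho-H2AX Ser139 measured by HTRF (ex 320 nm; em 665 and 620 nm) after 24 hr antibody incubation. Compounds, 15 concentrations, 0.76% DMSO, were applied to CHO-K1 cells for 3hr at 37C before lysis.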

[3] = qHTS assay to identify small molecule agonists of H2AX - cell viability counter screen (AID 1224847; calls by dose curve; note: nearly all actives have a fitted effect of over 30% in size; note: potency is the fitted concentration of half-maximal effect)
Outline: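 CHO-K1 wt, 1000 cells/well, o/n 37C; cpds 15 conc, 3 h 37C, 0.76% DMSO; CellTiter-Glo, 30 min RT, luminescence.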

[4] = qHTS RealTime-Glo MT Cell Viability Assay in HepG2 cells - 24 hour (AID 1224867); note: nearly all actives have a fitted effect of over 50% in size
Outline: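 qHTS, HepG2, 600 cells/well, RealTime-Glo (NanoLuc + prosubstrate) added with cells; 5 h preincubation; DMSO compound addition; 37 C; luminescence at 0/8/16/24/32/40 h.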

[5] = qHTS RealTime-Glo MT Cell Viability Assay in HEK293 cells - 32 hour (AID 1224868); note: nearly all actives have a fitted effect of over 50% in size; note: potency is the fitted concentration of half-maximal effect
Outline: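 Assay medium contained NanoLuc luciferase plus cell-permeant prosubstrate, added with HEK293 cells at 600 cells/well. After 5 h at 37 C/5% CO2 compounds were added; plates stayed at 37 C for 40 h with serial luminescence reads.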

[6] = A CellTox Green Cytotoxicity Assay to monitor cytotoxicity in HEK293 cells - 0 hour (AID 1224869); note: nearly all actives have a fitted effect of over 50% in size
Outline: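 Tox21 screen in HEK293: membrane-impermeant cyanine dye fluoresces on binding dead-cell DNA; compound pinned 5 h post-seeding, plates held at 37 C, signal read repeatedly through 40 h.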

[7] = qHTS RealTime-Glo MT Cell Viability Assay in HepG2 cells - 40 hour (AID 1224870); note: nearly all actives have a fitted effect of over 50% in size; note: potency is the fitted concentration of half-maximal effect
Outline: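 Real-time viability: cells seeded at 600 per well together with NanoLuc and cell-permeant prosubstrate, compounds added after 5 h incubation. Luminescence tracked at 0, 8, 16, 24, 32 and 40 h of exposure.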

[8] = qHTS assay to identify small molecule antagonists of the estrogen related receptor (ERR) signaling pathway from Tox21 library (AID 1224848); note: nearly all actives have a fitted effect of over 50% in size; note: potency is the fitted concentration of half-maximal effect
Outline: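 ERR cell line, 2,000 cells/well. 6 h settle, then compound (DMSO) added; 18 h at 37 C; ONE-Glo luminescence after 30 min RT.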

[9] = qHTS assay to identify small molecule agonists of the estrogen related receptor (ERR) signaling pathway from Tox21 library (AID 1224849; calls by dose curve; note: nearly all actives have a fitted effect of over 15% in size); conditions: ERR reporter cell line, ONE-Glo luciferase, 18 h
Outline: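 Tox21 compounds tested for ERR agonism in an NTP reporter cell line: 18 h treatment at 37 C, then ONE-Glo luminescence.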

[10] = qHTS assay to identify small molecule agonists of the hypoxia (HIF-1) signaling pathway (AID 1224846; active = well fitted activation curve with a large enough effect in the signal ratio in the repeat runs, not every such curve was filed as active; the % refers to the signal ratio)
Outline: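 Reporter induction in HRE-bla ME-180 cells is taken as agonism: cells sit 5 hrs after plating, receive compounds or DMSO only, incubate 17 hrs at 37C under 5% CO2, and are loaded with CCF4-AM for beta-lactamase FRET measurement.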
% is set by controls: 0 for no effect and ±100 for the full control effect.

Nc1ccc(-c2ccccc2)cc1
7.98 µM (active) and inactive: Potency [5]
inactive: Potency [2] | Potency [3] | Potency [4] | Potency [6] | Potency [7]
28.3 µM (active) and inactive: Potency [1]

O=[N+]([O-])c1cccc2ccccc12
inactive: Potency [1] | Potency [2] | Potency [3] | Potency [8] | activity change, positive = activation ([9]; at 92.4 µM (top of the series)) -1.67% and -0.342% | Potency [4] | Potency [5] | Potency [6] | Potency [7]

C#CCOS(=O)OC1CCCCC1Oc1ccc(C(C)(C)C)cc1 (stereo unspecified)
active: Potency [1] 43.6 µM | Potency [3] 4.5 µM | Potency [8] 1.37 µM and 1.54 µM | Potency [5] 13.8 µM and 19.5 µM
inactive: Potency [2] | activity change, positive = activation ([9]; at 92.4 µM (top of the series)) -66% and -59.3% | Potency [6] | Potency [7]

Brc1ccc(Oc2cc(Br)c(Br)cc2Br)c(Br)c1
active: Potency [5] 43.6 µM
inactive: Potency [1] | Potency [2] | Potency [3] | Potency [8] | activity change, positive = activation ([9]; at 92.4 µM (top of the series)) -14.5% | Potency [6] | Potency [7]

c1ccc(N=Nc2ccccc2)cc1
inactive: Potency [1] | Potency [2] | Potency [3] | Potency [8] | activity change, positive = activation ([9]; at 92.4 µM (top of the series)) 2.72% and 1.53% | Potency [4] | Potency [5] | Potency [6] | Potency [7]

CCN(CC)N=O
inactive: Potency [1] | Potency [2] | Potency [3] | Potency [8] | activity change, positive = activation ([9]; at 92.4 µM (top of the series)) 0.678% | Potency [5] | Potency [6] | Potency [7]

NCc1cccnc1
inactive: Potency [1] | Potency [2] | Potency [3] | Potency [8] | activity change, positive = activation ([9]; at 42.5 µM (top of the series)) 0.61% | activity change, positive = activation ([9]; at 92.4 µM (top of the series)) 4.26% | Potency [5] | Potency [6] | Potency [7]

O=P(O)(O)CCCl
inactive: Potency [1] | Potency [2] | Potency [3] | Potency [4] | Potency [5] | Potency [6] | Potency [7]

Nn1cnnc1
inactive: Potency [1] | Potency [2] | outcome [10] | Potency [3] | Potency [5] | Potency [6] | Potency [7]

Nc1ccncc1
inactive: Potency [1] | Potency [2] | Potency [3] | Potency [4] | Potency [5] | Potency [6] | Potency [7]

CCCCCc1cc(O)cc(O)c1
active: Potency [3] 113 µM | Potency [5] 24.5 µM
inactive: Potency [1] | Potency [2] | outcome [10] | Potency [6]
inactive and 49 µM (active): Potency [7]

CCCCCCCCOC(=O)c1ccccc1C(=O)OCCCCCCCC
inactive: Potency [1] | Potency [2] | outcome [10] | Potency [3] | Potency [5] | Potency [6] | Potency [7]

CC(C)NC(C)C
inactive: Potency [1] | Potency [2] | Potency [3] | Potency [4] | Potency [5] | Potency [6] | Potency [7]

CCC(=O)O[C@H]1CC[C@H]2[C@@H]3CCC4=CC(=O)CC[C@]4(C)[C@H]3CC[C@]12C
54.9 µM (active) and inactive: Potency [1]
101 µM (active) and inactive: Potency [3]
active: Potency [5] 19.5 µM and 23.9 µM
inactive: Potency [2] | outcome [10] | Potency [6] | Potency [7]

Cc1cc(C)cc(C)c1
inactive: Potency [1] | Potency [2] | Potency [3] | Potency [4] | Potency [5] | Potency [6] | Potency [7]

COP(=O)(OC)OC
inactive: Potency [1] | Potency [2] | Potency [3] | Potency [8] | activity change, positive = activation ([9]; at 92.4 µM (top of the series)) -30.8% and 3.29% | Potency [5] | Potency [6] | Potency [7]

ClC1C(Cl)C(Cl)C(Cl)C(Cl)C1Cl (stereo unspecified)
inactive: Potency [1] | Potency [2] | outcome [10] | Potency [4] | Potency [6] | Potency [7]
inactive and 48.6 µM (active): Potency [8]
inactive and 54.9 µM (active): Potency [5]

Cc1c(COC(=O)[C@@H]2[C@H](/C=C(\Cl)C(F)(F)F)C2(C)C)cccc1-c1ccccc1
inactive: Potency [1] | Potency [2] | outcome [10] | Potency [4] | Potency [6] | Potency [7]
active: Potency [5] 21.4 µM

CCC(C)c1ccc(O)cc1 (stereo unspecified)
inactive: Potency [1] | Potency [2] | outcome [10] | Potency [8] | activity change, positive = activation ([9]; at 92.4 µM (top of the series)) -5.15% and 5.69% | Potency [4] | Potency [5] | Potency [6] | Potency [7]

O=C(NC(=O)c1c(F)cccc1F)Nc1ccc(Cl)cc1
inactive: Potency [1] | Potency [2] | outcome [10] | Potency [3] | Potency [6] | Potency [7]

Cc1ccc(OP(=O)(Oc2ccc(C)cc2)Oc2ccc(C)cc2)cc1
inactive: Potency [1] | Potency [2] | outcome [10] | Potency [8] | activity change, positive = activation ([9]; at 92.4 µM (top of the series)) -19.4% and -4.77% | Potency [4] | Potency [5] | Potency [6] | Potency [7]
